From PubChem BioAssay
Values without a mark were called inactive. Activity calls are given as the source filed them. Cut-off read from the data, not from the text of the source, unless noted: active = inhibition above about 30%; inactive = the rest.

These compounds were tested against Nuclear receptor coactivator 3 (Homo sapiens) (UniProt Q9Y6Q9) (assay: NCOA3 GAL4-fusion reporter inhibition – cell-based, luminescence, quadruplicate, confirmation (AID 588792;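 active = mean inhibition over 43.08%, the solvent-only control mean plus 3 SD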;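 note: 0% = DMSO treated cells and 100% = gossypol at 36 µM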)). Conditions: HEK293 GAL4-SRC3 luciferase reporter, at 3.6 µM, hits give high values.
Sequence of Nuclear receptor coactivator 3 (Homo sapiens) (Q9Y6Q9 whole entry, looked up, the tested form may be a part): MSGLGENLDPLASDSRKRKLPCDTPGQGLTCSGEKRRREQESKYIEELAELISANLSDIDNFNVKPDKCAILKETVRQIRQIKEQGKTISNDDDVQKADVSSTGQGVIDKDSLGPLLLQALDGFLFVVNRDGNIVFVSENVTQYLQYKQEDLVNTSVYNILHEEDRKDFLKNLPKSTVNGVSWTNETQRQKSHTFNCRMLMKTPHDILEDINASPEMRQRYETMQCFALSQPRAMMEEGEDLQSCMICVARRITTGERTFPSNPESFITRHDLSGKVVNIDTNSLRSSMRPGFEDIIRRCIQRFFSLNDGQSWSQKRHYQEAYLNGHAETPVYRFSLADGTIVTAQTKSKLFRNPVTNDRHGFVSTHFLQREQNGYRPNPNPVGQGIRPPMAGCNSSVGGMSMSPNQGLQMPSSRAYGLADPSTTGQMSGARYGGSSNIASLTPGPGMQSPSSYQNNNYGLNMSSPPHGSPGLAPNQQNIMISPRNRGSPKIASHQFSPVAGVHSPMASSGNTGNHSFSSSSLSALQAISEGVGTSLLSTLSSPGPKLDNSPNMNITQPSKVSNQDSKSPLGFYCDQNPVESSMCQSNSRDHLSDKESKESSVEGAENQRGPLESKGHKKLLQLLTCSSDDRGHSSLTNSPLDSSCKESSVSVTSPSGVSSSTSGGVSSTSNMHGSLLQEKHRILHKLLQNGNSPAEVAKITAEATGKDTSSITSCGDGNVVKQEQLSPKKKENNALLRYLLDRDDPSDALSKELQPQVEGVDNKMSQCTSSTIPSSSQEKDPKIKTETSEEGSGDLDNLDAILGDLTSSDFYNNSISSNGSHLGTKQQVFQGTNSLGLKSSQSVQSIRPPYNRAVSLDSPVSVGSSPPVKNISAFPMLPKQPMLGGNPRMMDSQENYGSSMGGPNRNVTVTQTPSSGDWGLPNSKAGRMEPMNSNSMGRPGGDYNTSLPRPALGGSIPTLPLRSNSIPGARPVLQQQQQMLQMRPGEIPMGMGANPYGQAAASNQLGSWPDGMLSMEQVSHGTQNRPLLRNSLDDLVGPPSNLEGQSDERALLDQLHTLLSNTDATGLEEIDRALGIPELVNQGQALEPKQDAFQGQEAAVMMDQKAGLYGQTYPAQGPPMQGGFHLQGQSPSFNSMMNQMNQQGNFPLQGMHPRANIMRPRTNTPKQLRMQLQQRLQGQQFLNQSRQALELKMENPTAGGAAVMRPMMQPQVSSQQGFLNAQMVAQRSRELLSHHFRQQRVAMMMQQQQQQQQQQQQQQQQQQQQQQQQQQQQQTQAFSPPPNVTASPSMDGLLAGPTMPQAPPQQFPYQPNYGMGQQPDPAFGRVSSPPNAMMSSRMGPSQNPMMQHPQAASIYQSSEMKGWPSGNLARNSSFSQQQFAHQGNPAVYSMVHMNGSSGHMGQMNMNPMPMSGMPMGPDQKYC

Row | Compound | inhibition
1 | COc1ccc(Oc2ccc(/C=C/C(=O)c3ccc(O)cc3)cc2[N+](=O)[O-])cc1 | -5.49%
2 | Cc1nc(Nc2nc(CSc3nc4ccccc4[nH]3)cc(=O)[nH]2)nc2ccccc12 | -5.42%
3 | Cc1cccc(C)c1NC(=O)c1ccc(-c2ccc(Cl)cc2Cl)o1 | 28.4%
4 | CCOC(=O)c1c(C)[nH]c(C(=O)N/N=C\c2ccccc2O)c1C | 11.6%
5 | Cc1ccc(NC(=O)C(=Cc2ccc(C(=O)O)cc2)C(=O)Nc2ccc(C)cc2C)c(C)c1 | 32.6%
6 | O=C(CCSc1ccc(Cl)cc1)N1CCN(c2ccc(O)cc2)CC1 | 3.85%
7 | Cc1cccc(NNC(=O)C(=O)NNc2cccc(C)c2)c1 | 18.6%
8 | C#CCOCCOCCOCCNc1nc(N2CCN(C(=O)Cn3cc(CCCN=C(N)N)nn3)CC2)nc(N2CCN(C(=O)[C@H](C)n3cc(CCCN=C(N)N)nn3)CC2)n1 | 3.42%
9 | O=C(Nc1nc2ccccc2s1)C1c2ccccc2Oc2ccccc21 | 39.2%
10 | COc1ccc(OC)c(Nc2nc(N)nc(CCl)n2)c1 | 15.4%
11 | COc1ccc(-c2nc(CSCC(=O)NCc3ccco3)c(C)o2)cc1 | 42.1%
12 | CCOC(=O)CCCCC1C(CCCC(=O)OCC)C=NN1C (stereo not given) | -16%
13 | Fc1ccccc1-c1csc(=Nc2cccnc2)n1CCCn1ccnc1 | 37.4%
14 | CCn1c(C)nc2cc(C(=O)N/N=C(\C)c3ccc(OC)cc3O)ccc21 | 24.6%
15 | O=C1c2ccc3c4c(ccc(c24)C(=O)N1c1cccc(O)c1)C(=O)N(c1cccc(O)c1)C3=O | 30.3%
16 | Clc1ccc(C[n+]2cc(-c3ccccc3)n3c2CCCCC3)c(Cl)c1 | 22.4%
17 | CCCCNC(=O)c1onc(CSc2cc(C)cc(C)c2)c1C(=O)NCCCC | 7.83%
18 | CCN(C(=O)COC(=O)c1ccccc1Cc1ccccc1)c1c(N)n(Cc2ccccc2)c(=O)[nH]c1=O | 6.67%
19 | C=CCN1CN(S(=O)(=O)c2cccs2)c2nc3ccccc3nc21 | -9.88%
20 | Cc1ccc(CNC(=O)c2ccc3c(=O)c(O)c(-c4ccc(C)cc4)[nH]c3c2)cc1 | 28.5%

Row | Compound | inhibition
21 | CC(=O)c1c(C(C)=O)c(C)n(-c2ccc3ncccc3c2)c1C | 15.4%
22 | CCCc1[nH]nc2c1C(c1ccc(Br)s1)C(C#N)=C(N)O2 (stereo not given) | 8.21%
23 | CC1CCCCC12NC(=O)N(CC(=O)N1CCN(Cc3ccc(C#N)cc3)CC1)C2=O (stereo not given) | -3.89%
24 | COc1ccc(S(=O)(=O)NCc2ccncc2)cc1NC(=O)c1ccc(Cl)cc1 | 14.2%
25 | Cn1nc(CC(=O)Nc2ccc(N3CCN(C(=O)OC(C)(C)C)CC3)cc2)c2ccccc2c1=O | 17.6%
26 | c1ccc(CN2CCN(c3ncnc4c3[nH]c3ccccc34)CC2)cc1 | 8.1%
27 | CCN1C/C(=C\c2cccc([N+](=O)[O-])c2)C(=O)/C(=C/c2cccc([N+](=O)[O-])c2)C1 | -110%
28 | O=C(CNc1cccc2ccccc12)N/N=C/c1ccc[nH]1 | 7.38%
29 | CCCn1nc(C(=O)NCC2COc3ccccc3O2)c2ccccc2c1=O (stereo not given) | 9.61%
30 | COc1ccc(-n2c(C)cc(C(=O)COc3ccc(C)nc3[N+](=O)[O-])c2C)cc1 | 14.4%
31 | Cc1cc[n+](C(C)C(=O)c2ccc(-c3ccccc3)cc2)cc1 (stereo not given) | 8.52%
32 | CCCCC(=O)NC(c1ccco1)c1cc(Cl)c2cccnc2c1O (stereo not given) | 16.4%
33 | CC(C)C(=O)N1CCN(c2ccc(NC(=O)COc3ccccc3[N+](=O)[O-])cc2)CC1 | 12.7%
34 | C#CC(=O)N(c1cc(OC)ccc1OC)C(C(=O)NC1CCCC1)c1cccs1 (stereo not given) | 49.7% (active)
35 | COc1ccc(C)cc1NS(=O)(=O)c1ccc(NC(=O)CN(c2cc([N+](=O)[O-])ccc2C)S(C)(=O)=O)cc1 | 58.6% (active)
36 | O=C(Nc1cc(C(=O)N2CCCC2)ccc1N1CCCC1)c1ccccc1F | 27.3%
37 | CCOC(=O)C1=CCN(S(=O)(=O)c2ccc(C)cc2)C1c1cccc(Cl)c1 (stereo not given) | 15.1%
38 | CN1C(=O)C2(C(C#N)=C(N)N(c3cc(Cl)cc(Cl)c3)C3=C2C(=O)CCC3)c2ccccc21 (stereo not given) | 30.9%
39 | O=C(NN=Cc1cccc(O)c1O)c1ccccc1 | 23.7%
40 | COc1cc(/C=C2\SC(=S)N(CCC(=O)NC3CCCC3)C2=O)cc(OC)c1OC | -4.46%

The compounds below were run on transactivating tegument protein VP16 (Human herpesvirus 1), Gal4-VP16 luciferase reporter (assay: repression of VP16-driven luciferase reporter – cell-based, luminescence, high throughput, counter-screen for SRC3 inhibitor project (AID 588794)). Conditions: mammalian cells, at 3.6 µM, hits give high values.

Row | Compound | inhibition
41 | COc1ccc(Oc2ccc(/C=C/C(=O)c3ccc(O)cc3)cc2[N+](=O)[O-])cc1 | -5.56%
42 | Cc1nc(Nc2nc(CSc3nc4ccccc4[nH]3)cc(=O)[nH]2)nc2ccccc12 | 3.35%
43 | Cc1cccc(C)c1NC(=O)c1ccc(-c2ccc(Cl)cc2Cl)o1 | 23%
44 | CCOC(=O)c1c(C)[nH]c(C(=O)N/N=C\c2ccccc2O)c1C | 12.8%
45 | Cc1ccc(NC(=O)C(=Cc2ccc(C(=O)O)cc2)C(=O)Nc2ccc(C)cc2C)c(C)c1 | 46% (active)
46 | O=C(CCSc1ccc(Cl)cc1)N1CCN(c2ccc(O)cc2)CC1 | 28%
47 | Cc1cccc(NNC(=O)C(=O)NNc2cccc(C)c2)c1 | 24.3%
48 | C#CCOCCOCCOCCNc1nc(N2CCN(C(=O)Cn3cc(CCCN=C(N)N)nn3)CC2)nc(N2CCN(C(=O)[C@H](C)n3cc(CCCN=C(N)N)nn3)CC2)n1 | 0.02%
49 | O=C(Nc1nc2ccccc2s1)C1c2ccccc2Oc2ccccc21 | 21.4%
50 | COc1ccc(OC)c(Nc2nc(N)nc(CCl)n2)c1 | 4.74%
51 | COc1ccc(-c2nc(CSCC(=O)NCc3ccco3)c(C)o2)cc1 | -11.2%
52 | CCOC(=O)CCCCC1C(CCCC(=O)OCC)C=NN1C (stereo not given) | -3.48%
53 | Fc1ccccc1-c1csc(=Nc2cccnc2)n1CCCn1ccnc1 | 25.1%
54 | CCn1c(C)nc2cc(C(=O)N/N=C(\C)c3ccc(OC)cc3O)ccc21 | 8.7%
55 | O=C1c2ccc3c4c(ccc(c24)C(=O)N1c1cccc(O)c1)C(=O)N(c1cccc(O)c1)C3=O | 31% (active)
56 | Clc1ccc(C[n+]2cc(-c3ccccc3)n3c2CCCCC3)c(Cl)c1 | 46.7% (active)
57 | CCCCNC(=O)c1onc(CSc2cc(C)cc(C)c2)c1C(=O)NCCCC | 4.86%
58 | CCN(C(=O)COC(=O)c1ccccc1Cc1ccccc1)c1c(N)n(Cc2ccccc2)c(=O)[nH]c1=O | 13.9%
59 | C=CCN1CN(S(=O)(=O)c2cccs2)c2nc3ccccc3nc21 | 7.9%
60 | Cc1ccc(CNC(=O)c2ccc3c(=O)c(O)c(-c4ccc(C)cc4)[nH]c3c2)cc1 | 8.89%

Row | Compound | inhibition
61 | CC(=O)c1c(C(C)=O)c(C)n(-c2ccc3ncccc3c2)c1C | 6.55%
62 | CCCc1[nH]nc2c1C(c1ccc(Br)s1)C(C#N)=C(N)O2 (stereo not given) | 25.7%
63 | CC1CCCCC12NC(=O)N(CC(=O)N1CCN(Cc3ccc(C#N)cc3)CC1)C2=O (stereo not given) | 6.63%
64 | COc1ccc(S(=O)(=O)NCc2ccncc2)cc1NC(=O)c1ccc(Cl)cc1 | 4.55%
65 | Cn1nc(CC(=O)Nc2ccc(N3CCN(C(=O)OC(C)(C)C)CC3)cc2)c2ccccc2c1=O | 42.2% (active)
66 | c1ccc(CN2CCN(c3ncnc4c3[nH]c3ccccc34)CC2)cc1 | 29.9% (active)
67 | CCN1C/C(=C\c2cccc([N+](=O)[O-])c2)C(=O)/C(=C/c2cccc([N+](=O)[O-])c2)C1 | 80.6% (active)
68 | O=C(CNc1cccc2ccccc12)N/N=C/c1ccc[nH]1 | 5.09%
69 | CCCn1nc(C(=O)NCC2COc3ccccc3O2)c2ccccc2c1=O (stereo not given) | 3.2%
70 | COc1ccc(-n2c(C)cc(C(=O)COc3ccc(C)nc3[N+](=O)[O-])c2C)cc1 | 10.7%
71 | Cc1cc[n+](C(C)C(=O)c2ccc(-c3ccccc3)cc2)cc1 (stereo not given) | 32% (active)
72 | CCCCC(=O)NC(c1ccco1)c1cc(Cl)c2cccnc2c1O (stereo not given) | 10.6%
73 | CC(C)C(=O)N1CCN(c2ccc(NC(=O)COc3ccccc3[N+](=O)[O-])cc2)CC1 | 28.6%
74 | C#CC(=O)N(c1cc(OC)ccc1OC)C(C(=O)NC1CCCC1)c1cccs1 (stereo not given) | 7.33%
75 | COc1ccc(C)cc1NS(=O)(=O)c1ccc(NC(=O)CN(c2cc([N+](=O)[O-])ccc2C)S(C)(=O)=O)cc1 | -20%
76 | O=C(Nc1cc(C(=O)N2CCCC2)ccc1N1CCCC1)c1ccccc1F | 13.1%
77 | CCOC(=O)C1=CCN(S(=O)(=O)c2ccc(C)cc2)C1c1cccc(Cl)c1 (stereo not given) | 6.03%
78 | CN1C(=O)C2(C(C#N)=C(N)N(c3cc(Cl)cc(Cl)c3)C3=C2C(=O)CCC3)c2ccccc21 (stereo not given) | 27.9%
79 | O=C(NN=Cc1cccc(O)c1O)c1ccccc1 | 21.5%
80 | COc1cc(/C=C2\SC(=S)N(CCC(=O)NC3CCCC3)C2=O)cc(OC)c1OC | 9.3%
